The whole screen tested about 5,500 compounds, of which about 2,000 (36%) were called active. Another 18% or so got no clear call; they are omitted. Cut-off read from the data, not from the text of the source: active = normalized growth mostly below about 0.91 (no sharp cut-off); inconclusive = no clear call, values can overlap the other calls; inactive = mostly above about 0.92. Some of the results follow.
Experiment: chemical genetic growth profiling, strain panel (AID 1159580);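 note: tested at 20 µM; growth read once vehicle control cultures reached saturation at 30 °C; 1 = growth at the plate median or of vehicle wells; lower values mean less growth of the strain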
Conditions: growth OD

Measured: normalized growth

NC[C@@H]1O[C@H](O[C@@H]2[C@@H](CO)OC(O[C@@H]3[C@@H](O)[C@H](N)C[C@H](N)[C@H]3O[C@H]3O[C@H](CO)[C@@H](O)[C@H](O)[C@H]3N)[C@@H]2O)[C@H](N)[C@@H](O)[C@@H]1O (stereo partly drawn)
inactive: S. cerevisiae deletion strains, locus YJR043C, strain POL32, stronger effect = lower value 0.936 | S. cerevisiae deletion strains, locus YJR066W, strain TOR1, stronger effect = lower value 0.945 | S. cerevisiae deletion strains, locus YKL009W, strain mrt4, stronger effect = lower value 0.982 | S. cerevisiae deletion strains, locus YKL068W, stronger effect = lower value 0.993 | S. cerevisiae deletion strains, locus YKL085W, strain MDH1 (second series), stronger effect = lower value 0.995 | S. cerevisiae deletion strains, locus YKL085W, strain MDH1, stronger effect = lower value 0.995 | S. cerevisiae deletion strains, locus YKL160W, strain elf1, stronger effect = lower value 0.996 | S. cerevisiae deletion strains, locus YKL190W, strain CNB1, stronger effect = lower value 0.988 | S. cerevisiae deletion strains, locus YKR001C, strain vps1, stronger effect = lower value 0.988 | S. cerevisiae deletion strains, locus YKR026C, strain gcn3, stronger effect = lower value 0.992 | S. cerevisiae deletion strains, locus YKR091W, strain srl3, stronger effect = lower value 0.989 | S. cerevisiae deletion strains, locus YLL001W, strain dnm1, stronger effect = lower value 0.985 | S. cerevisiae deletion strains, locus YLL026W, stronger effect = lower value 0.987 | S. cerevisiae deletion strains, locus YLL041C, strain sdh2, stronger effect = lower value 0.993 | S. cerevisiae deletion strains, locus YLR027C, strain aat2, stronger effect = lower value 0.987 | S. cerevisiae deletion strains, locus YLR039C, strain RIC1, stronger effect = lower value 0.983 | S. cerevisiae deletion strains, locus YLR058C, strain SHM2, stronger effect = lower value 0.978 | S. cerevisiae deletion strains, locus YLR102C, strain apc9, stronger effect = lower value 0.989 | S. cerevisiae deletion strains, locus YLR113W, strain HOG1, stronger effect = lower value 0.952 | S. cerevisiae deletion strains, locus YLR221C, strain rsa3, stronger effect = lower value 0.991 | S. cerevisiae deletion strains, locus YLR258W, strain gsy2, stronger effect = lower value 0.993 | S. cerevisiae deletion strains, locus YLR262C, strain YPT6 (second series), stronger effect = lower value 1.01 | S. cerevisiae deletion strains, locus YLR262C, strain YPT6, stronger effect = lower value 0.973 | S. cerevisiae deletion strains, locus YLR268W, strain sec22, stronger effect = lower value 0.986 | S. cerevisiae deletion strains, locus YLR320W, strain mms22, stronger effect = lower value 0.997 | S. cerevisiae deletion strains, locus YLR330W, strain CHS5, stronger effect = lower value 0.998 | S. cerevisiae deletion strains, locus YLR342W, strain FKS1 (second series), stronger effect = lower value 1.09 | S. cerevisiae deletion strains, locus YLR342W, strain FKS1, stronger effect = lower value 0.992 | S. cerevisiae deletion strains, locus YLR357W, strain rsc2, stronger effect = lower value 0.992 | S. cerevisiae deletion strains, locus YLR370C, strain arc18, stronger effect = lower value 0.992 | S. cerevisiae deletion strains, locus YLR371W, strain rom2, stronger effect = lower value 1 | S. cerevisiae deletion strains, locus YLR384C, strain iki3, stronger effect = lower value 0.99 | S. cerevisiae deletion strains, locus YLR418C, strain cdc73, stronger effect = lower value 1.01 | S. cerevisiae deletion strains, locus YML016C, strain PPZ1, stronger effect = lower value 0.992 | S. cerevisiae deletion strains, locus YML032C, strain rad52, stronger effect = lower value 0.98 | S. cerevisiae deletion strains, locus YML120C, strain ndi1, stronger effect = lower value 0.988 | S. cerevisiae deletion strains, locus YML124C, strain tub3, stronger effect = lower value 0.985 | S. cerevisiae deletion strains, locus YMR058W, strain fet3, stronger effect = lower value 0.988 | S. cerevisiae deletion strains, locus YMR078C, strain ctf18, stronger effect = lower value 0.989 | S. cerevisiae deletion strains, locus YMR125W, strain sto1, stronger effect = lower value 0.998 | S. cerevisiae deletion strains, locus YMR129W, stronger effect = lower value 0.998 | S. cerevisiae deletion strains, locus YMR205C, strain PFK2, stronger effect = lower value 0.994 | S. cerevisiae deletion strains, locus YMR223W, strain ubp8, stronger effect = lower value 1.01 | S. cerevisiae deletion strains, locus YMR231W, strain pep5, stronger effect = lower value 1 | S. cerevisiae deletion strains, locus YMR307W, strain GAS1, stronger effect = lower value 1.07 | S. cerevisiae deletion strains, locus YNL067W, strain RPL9B, stronger effect = lower value 0.97 | S. cerevisiae deletion strains, locus YNL071W, strain lat1, stronger effect = lower value 0.987 | S. cerevisiae deletion strains, locus YNL183C, strain NPR1, stronger effect = lower value 0.939 | S. cerevisiae deletion strains, locus YNL209W, strain ssb2, stronger effect = lower value 0.999 | S. cerevisiae deletion strains, locus YNL233W, strain BNI4, stronger effect = lower value 0.995 | S. cerevisiae deletion strains, locus YNL248C, strain rpa49, stronger effect = lower value 0.988 | S. cerevisiae deletion strains, locus YNL250W, strain rad50, stronger effect = lower value 0.991 | S. cerevisiae deletion strains, locus YNL271C, strain bni1, stronger effect = lower value 0.986 | S. cerevisiae deletion strains, locus YNL298W, strain CLA4, stronger effect = lower value 0.989 | S. cerevisiae deletion strains, locus YNL307C, strain MCK1, stronger effect = lower value 0.983 | S. cerevisiae deletion strains, locus YNL322C, strain KRE1 (second series), stronger effect = lower value 0.989 | S. cerevisiae deletion strains, locus YNR049C, strain mso1, stronger effect = lower value 0.993 | S. cerevisiae deletion strains, locus YNR052C, strain pop2, stronger effect = lower value 0.998 | S. cerevisiae deletion strains, locus YOL006C, strain TOP1, stronger effect = lower value 0.932 | S. cerevisiae deletion strains, locus YOL012C, strain htz1 1.06 | S. cerevisiae deletion strains, locus YOL147C, strain pex11, stronger effect = lower value 1 | S. cerevisiae deletion strains, locus YOR001W, strain rrp6, stronger effect = lower value 0.985 | S. cerevisiae deletion strains, locus YOR061W, strain CKA2, stronger effect = lower value 0.973 | S. cerevisiae deletion strains, locus YOR069W, strain VPS5, stronger effect = lower value 0.998 | S. cerevisiae deletion strains, locus YOR070C, strain gyp1, stronger effect = lower value 0.995 | S. cerevisiae deletion strains, locus YOR080W, strain dia2, stronger effect = lower value 0.989 | S. cerevisiae deletion strains, locus YOR083W, strain WHI5, stronger effect = lower value 0.993 | S. cerevisiae deletion strains, locus YOR106W, strain vam3, stronger effect = lower value 0.995 | S. cerevisiae deletion strains, locus YOR136W, strain idh2, stronger effect = lower value 0.98 | S. cerevisiae deletion strains, locus YOR144C, strain elg1, stronger effect = lower value 0.999 | S. cerevisiae deletion strains, locus YOR184W, strain ser1, stronger effect = lower value 0.972 | S. cerevisiae deletion strains, locus YOR231W, strain MKK1, stronger effect = lower value 0.965 | S. cerevisiae deletion strains, locus YOR265W, strain rbl2, stronger effect = lower value 0.992 | S. cerevisiae deletion strains, locus YOR270C, strain vph1, stronger effect = lower value 0.966 | S. cerevisiae deletion strains, locus YOR290C, strain snf2, stronger effect = lower value 0.989 | S. cerevisiae deletion strains, locus YOR316C, strain cot1, stronger effect = lower value 0.979 | S. cerevisiae deletion strains, locus YPL051W, strain arl3, stronger effect = lower value 0.989 | S. cerevisiae deletion strains, locus YPL078C, strain atp4, stronger effect = lower value 0.99 | S. cerevisiae deletion strains, locus YPL106C, strain sse1, stronger effect = lower value 0.967 | S. cerevisiae deletion strains, locus YPL240C, strain hsp82, stronger effect = lower value 0.997 | S. cerevisiae deletion strains, locus YPL241C, strain CIN2, stronger effect = lower value 0.998 | S. cerevisiae deletion strains, locus YPL256C, strain CLN2, stronger effect = lower value 0.968 | S. cerevisiae deletion strains, locus YPR119W, strain clb2, stronger effect = lower value 0.99 | S. cerevisiae deletion strains, locus YPR141C, strain kar3, stronger effect = lower value 0.988 | S. cerevisiae deletion strains, locus YPR163C, strain tif3, stronger effect = lower value 0.998 | S. cerevisiae deletion strains, locus YPR167C, strain met16, stronger effect = lower value 0.999 | S. cerevisiae deletion strains, strain wtn01, stronger effect = lower value 1.02 | S. cerevisiae strains, strain wild type, stronger effect = lower value 0.988

— PubChem BioAssay AID1159580 (chemical genetic matrix, 2015)
